Measurements from article PMC11006913.
Where a chain is given by its changes, count along the chain named.

Experiments:
Assay in all cases: PBM; 200 nM protein, PBS
Conditions in all cases: dsDNA, one strand shown
HOXC10 [1] = biological target: HOXC10 (Homo sapiens, UniProt Q9NYD6 254-340)
PAX4 [2] = biological target: T1, PAX4 (Homo sapiens, UniProt O43316 9-242, R200K)
T1 sequence: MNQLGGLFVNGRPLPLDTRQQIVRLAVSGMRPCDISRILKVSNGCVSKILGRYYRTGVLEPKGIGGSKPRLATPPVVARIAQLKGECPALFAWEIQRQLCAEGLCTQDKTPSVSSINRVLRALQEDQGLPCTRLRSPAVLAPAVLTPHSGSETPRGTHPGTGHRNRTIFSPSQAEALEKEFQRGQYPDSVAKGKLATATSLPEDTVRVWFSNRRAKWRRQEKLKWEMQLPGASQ

PAX4 [3] = biological target: T2, PAX4 (Homo sapiens, UniProt O43316 9-242)
T2 sequence: T1 sequence with K192R

ALX1 [4] = biological target: ALX1 (Homo sapiens, UniProt Q15699 118-204, L144V)
PAX4 [5] = biological target: T3, PAX4 (Homo sapiens, UniProt O43316 9-242, R200Q)
T3 sequence: T1 sequence with K192Q

ALX1 [6] = biological target: ALX1 (Homo sapiens, UniProt Q15699 118-204, L144R)
PAX4 [7] = biological target: T4, PAX4 (Homo sapiens, UniProt O43316 9-242, F177V)
T4 sequence: T1 sequence with F169V, K192R

HOXC10 [8] = biological target: HOXC10 (Homo sapiens, UniProt Q9NYD6 254-340, K271E)
PAX4 [9] = biological target: T5, PAX4 (Homo sapiens, UniProt O43316 9-242, F177Y)
T5 sequence: T1 sequence with F169Y, K192R

PAX4 [10] = biological target: T6, PAX4 (Homo sapiens, UniProt O43316 9-242, R227W)
T6 sequence: T1 sequence with K192R, R219W

ALX1 [11] = biological target: ALX1 (Homo sapiens, UniProt Q15699 118-204)
CRX = CRX (Homo sapiens, UniProt O43186 26-111, R41L)
PRRX1 = PRRX1 (Homo sapiens, UniProt P54821 80-166, F113S)
HOXC9 = HOXC9 (Homo sapiens, UniProt P31274 178-260, R222W)
PROP1 [12] = biological target: PROP1 (Homo sapiens, UniProt O75360 56-141)
PROP1 [13] = biological target: PROP1 (Homo sapiens, UniProt O75360 56-141, R99H)
PROP1 [14] = biological target: PROP1 (Homo sapiens, UniProt O75360 56-141, F88S)
NKX2-6 [15] = biological target: T7, NKX2-6 (Homo sapiens, UniProt A6NCS4 118-204, R150C)
T7 sequence: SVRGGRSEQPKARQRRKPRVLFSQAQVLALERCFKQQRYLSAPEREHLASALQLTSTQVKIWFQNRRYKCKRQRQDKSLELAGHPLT

HOXA2 [16] = biological target: HOXA2 (Homo sapiens, UniProt O43364 129-215, R185T)
HOXA2 [17] = biological target: HOXA2 (Homo sapiens, UniProt O43364 129-215, R185K)
VAX1 [18] = biological target: VAX1 (Homo sapiens, UniProt Q5SQQ9 86-172)
VAX1 [19] = biological target: VAX1 (Homo sapiens, UniProt Q5SQQ9 86-172, T142I)
HOXA2 [20] = biological target: HOXA2 (Homo sapiens, UniProt O43364 129-215, Y150S)
HOXA2 [21] = biological target: HOXA2 (Homo sapiens, UniProt O43364 129-215)
VAX1 [22] = biological target: VAX1 (Homo sapiens, UniProt Q5SQQ9 86-172, K157R)
ALX3 [23] = biological target: ALX3 (Homo sapiens, UniProt O95076 139-225, N203Q)
NKX2-6 [24] = biological target: T8, NKX2-6 (Homo sapiens, UniProt A6NCS4 118-204)
T8 sequence: T7 sequence with C33R

ALX3 [25] = biological target: ALX3 (Homo sapiens, UniProt O95076 139-225)
ALX3 [26] = biological target: ALX3 (Homo sapiens, UniProt O95076 139-225, L168Q)
NKX2-6 [27] = biological target: T9, NKX2-6 (Homo sapiens, UniProt A6NCS4 118-204, F151L)
T9 sequence: T7 sequence with C33R, F34L

ALX3 [28] = biological target: ALX3 (Homo sapiens, UniProt O95076 139-225, L168V)
ALX3 [29] = biological target: ALX3 (Homo sapiens, UniProt O95076 139-225, N203S)
ALX3 (Homo sapiens, UniProt O95076 139-225, N203S), sequence (O95076 139-225 N203S): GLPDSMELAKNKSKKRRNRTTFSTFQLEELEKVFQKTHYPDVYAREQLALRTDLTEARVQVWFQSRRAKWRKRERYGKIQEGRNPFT

HOXC10 (Homo sapiens, UniProt Q9NYD6 254-340), sequence (Q9NYD6 254-340): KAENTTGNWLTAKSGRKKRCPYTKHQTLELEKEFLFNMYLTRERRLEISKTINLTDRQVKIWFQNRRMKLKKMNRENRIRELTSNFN
HOXC10 (Homo sapiens, UniProt Q9NYD6 254-340, K271E), sequence (Q9NYD6 254-340 K271E): as the sequence (Q9NYD6 254-340) above, with K18E counted along it
ALX3 (Homo sapiens, UniProt O95076 139-225, L168Q), sequence (O95076 139-225 L168Q): as the sequence (O95076 139-225 N203S) above, with L30Q, S65N counted along it
ALX1 (Homo sapiens, UniProt Q15699 118-204, L144R), sequence (Q15699 118-204 L144R): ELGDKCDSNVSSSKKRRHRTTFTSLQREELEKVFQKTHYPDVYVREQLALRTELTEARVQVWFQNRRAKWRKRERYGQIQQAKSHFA
ALX3 (Homo sapiens, UniProt O95076 139-225), sequence (O95076 139-225): as the sequence (O95076 139-225 N203S) above, with S65N counted along it
VAX1 (Homo sapiens, UniProt Q5SQQ9 86-172, T142I), sequence (Q5SQQ9 86-172 T142I): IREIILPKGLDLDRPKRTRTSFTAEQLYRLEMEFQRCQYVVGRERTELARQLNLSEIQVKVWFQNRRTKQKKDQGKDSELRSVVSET
PROP1 (Homo sapiens, UniProt O75360 56-141, R99H), sequence (O75360 56-141 R99H): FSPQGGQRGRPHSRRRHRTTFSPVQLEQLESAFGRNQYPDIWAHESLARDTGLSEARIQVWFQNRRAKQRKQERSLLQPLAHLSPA
ALX3 (Homo sapiens, UniProt O95076 139-225, N203Q), sequence (O95076 139-225 N203Q): as the sequence (O95076 139-225 N203S) above, with S65Q counted along it
HOXA2 (Homo sapiens, UniProt O43364 129-215), sequence (O43364 129-215): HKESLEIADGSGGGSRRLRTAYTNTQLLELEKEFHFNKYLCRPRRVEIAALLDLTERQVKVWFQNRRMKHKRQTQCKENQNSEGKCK
HOXA2 (Homo sapiens, UniProt O43364 129-215, R185K), sequence (O43364 129-215 R185K): as the sequence (O43364 129-215) above, with R57K counted along it
ALX1 (Homo sapiens, UniProt Q15699 118-204, L144V), sequence (Q15699 118-204 L144V): as the sequence (Q15699 118-204 L144R) above, with R27V counted along it
ALX3 (Homo sapiens, UniProt O95076 139-225, L168V), sequence (O95076 139-225 L168V): as the sequence (O95076 139-225 N203S) above, with L30V, S65N counted along it
HOXA2 (Homo sapiens, UniProt O43364 129-215, R185T), sequence (O43364 129-215 R185T): as the sequence (O43364 129-215) above, with R57T counted along it
VAX1 (Homo sapiens, UniProt Q5SQQ9 86-172), sequence (Q5SQQ9 86-172): as the sequence (Q5SQQ9 86-172 T142I) above, with I57T counted along it
PRRX1, sequence (P54821 80-166 F113S): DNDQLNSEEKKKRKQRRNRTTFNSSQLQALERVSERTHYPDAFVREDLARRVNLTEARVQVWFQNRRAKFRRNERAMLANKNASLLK
CRX, sequence (O43186 26-111 R41L): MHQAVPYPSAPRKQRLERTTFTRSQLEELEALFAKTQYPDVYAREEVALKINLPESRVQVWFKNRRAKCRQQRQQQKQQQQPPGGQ
HOXA2 (Homo sapiens, UniProt O43364 129-215, Y150S), sequence (O43364 129-215 Y150S): as the sequence (O43364 129-215) above, with Y22S counted along it
VAX1 (Homo sapiens, UniProt Q5SQQ9 86-172, K157R), sequence (Q5SQQ9 86-172 K157R): as the sequence (Q5SQQ9 86-172 T142I) above, with I57T, K72R counted along it
HOXC9, sequence (P31274 178-260 R222W): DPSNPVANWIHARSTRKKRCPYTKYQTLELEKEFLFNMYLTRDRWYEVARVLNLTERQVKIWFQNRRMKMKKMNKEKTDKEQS
ALX1 (Homo sapiens, UniProt Q15699 118-204), sequence (Q15699 118-204): as the sequence (Q15699 118-204 L144R) above, with R27L counted along it
PROP1 (Homo sapiens, UniProt O75360 56-141), sequence (O75360 56-141): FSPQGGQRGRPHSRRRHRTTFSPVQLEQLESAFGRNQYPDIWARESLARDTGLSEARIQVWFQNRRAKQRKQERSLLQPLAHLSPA
PROP1 (Homo sapiens, UniProt O75360 56-141, F88S), sequence (O75360 56-141 F88S): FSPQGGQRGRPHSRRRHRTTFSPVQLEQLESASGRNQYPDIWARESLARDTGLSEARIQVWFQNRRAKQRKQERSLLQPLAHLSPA

Sequence: ACCCGAGC
- binding signal (HOXC10 [1]): 10.1 upbm affinity estimate (log intensity, higher = more binding, comparable within an allelic series)
- binding signal (PAX4 [2]): 9.37 upbm affinity estimate (log intensity, higher = more binding, comparable within an allelic series)
- binding signal (PAX4 [3]): 9.24 upbm affinity estimate (log intensity, higher = more binding, comparable within an allelic series)
- binding signal (ALX1 [4]): 6.62 upbm affinity estimate (log intensity, higher = more binding, comparable within an allelic series)
- binding signal (PAX4 [5]): 9.32 upbm affinity estimate (log intensity, higher = more binding, comparable within an allelic series)
- binding signal (ALX1 [6]): 6.43 upbm affinity estimate (log intensity, higher = more binding, comparable within an allelic series)
- binding signal (PAX4 [7]): 9.28 upbm affinity estimate (log intensity, higher = more binding, comparable within an allelic series)
- binding signal (HOXC10 [8]): 10 upbm affinity estimate (log intensity, higher = more binding, comparable within an allelic series)
- binding signal (PAX4 [9]): 9.29 upbm affinity estimate (log intensity, higher = more binding, comparable within an allelic series)
- binding signal (PAX4 [10]): 9.37 upbm affinity estimate (log intensity, higher = more binding, comparable within an allelic series)
- binding signal (ALX1 [11]): 6.4 upbm affinity estimate (log intensity, higher = more binding, comparable within an allelic series)

Sequence: TAATACGA
- binding signal (HOXC10 [1]): 11 upbm affinity estimate (log intensity, higher = more binding, comparable within an allelic series)
- binding signal (PAX4 [2]): 11.6 upbm affinity estimate (log intensity, higher = more binding, comparable within an allelic series)
- binding signal (PAX4 [10]): 10.9 upbm affinity estimate (log intensity, higher = more binding, comparable within an allelic series)
- binding signal (CRX): 10.4 upbm affinity estimate (log intensity, higher = more binding, comparable within an allelic series)

Sequence: TTAATAAA
- binding signal (HOXC10 [1]): 12.2 upbm affinity estimate (log intensity, higher = more binding, comparable within an allelic series)
- binding signal (PRRX1): 11 upbm affinity estimate (log intensity, higher = more binding, comparable within an allelic series)
- binding signal (HOXC10 [8]): 11.5 upbm affinity estimate (log intensity, higher = more binding, comparable within an allelic series)
- binding signal (HOXC9): 11.2 upbm affinity estimate (log intensity, higher = more binding, comparable within an allelic series)

Sequence: AGCGGGGG
- binding signal (HOXC10 [1]): 10.1 upbm affinity estimate (log intensity, higher = more binding, comparable within an allelic series)
- binding signal (PAX4 [2]): 9.03 upbm affinity estimate (log intensity, higher = more binding, comparable within an allelic series)
- binding signal (PAX4 [3]): 9.24 upbm affinity estimate (log intensity, higher = more binding, comparable within an allelic series)
- binding signal (PAX4 [5]): 9.17 upbm affinity estimate (log intensity, higher = more binding, comparable within an allelic series)
- binding signal (PAX4 [7]): 9 upbm affinity estimate (log intensity, higher = more binding, comparable within an allelic series)
- binding signal (HOXC10 [8]): 9.93 upbm affinity estimate (log intensity, higher = more binding, comparable within an allelic series)
- binding signal (PAX4 [9]): 9.11 upbm affinity estimate (log intensity, higher = more binding, comparable within an allelic series)
- binding signal (PROP1 [12]): 6.68 upbm affinity estimate (log intensity, higher = more binding, comparable within an allelic series)
- binding signal (PROP1 [13]): 6.47 upbm affinity estimate (log intensity, higher = more binding, comparable within an allelic series)
- binding signal (PROP1 [14]): 6.14 upbm affinity estimate (log intensity, higher = more binding, comparable within an allelic series)
- binding signal (PAX4 [10]): 9.16 upbm affinity estimate (log intensity, higher = more binding, comparable within an allelic series)

Sequence: ACCGGGCT
- binding signal (HOXC10 [1]): 10.1 upbm affinity estimate (log intensity, higher = more binding, comparable within an allelic series)
- binding signal (NKX2-6 [15]): 9.65 upbm affinity estimate (log intensity, higher = more binding, comparable within an allelic series)
- binding signal (HOXC10 [8]): 10.1 upbm affinity estimate (log intensity, higher = more binding, comparable within an allelic series)

Sequence: GCACGTTA
- binding signal (HOXC10 [1]): 10.7 upbm affinity estimate (log intensity, higher = more binding, comparable within an allelic series)

Sequence: TTACACAA
- binding signal (HOXC10 [1]): 10.5 upbm affinity estimate (log intensity, higher = more binding, comparable within an allelic series)

Sequence: TATGTGCA
- binding signal (HOXC10 [1]): 10.7 upbm affinity estimate (log intensity, higher = more binding, comparable within an allelic series)

Sequence: GGCACGCC
- binding signal (HOXC10 [1]): 10 upbm affinity estimate (log intensity, higher = more binding, comparable within an allelic series)
- binding signal (HOXA2 [16]): 6.97 upbm affinity estimate (log intensity, higher = more binding, comparable within an allelic series)
- binding signal (HOXA2 [17]): 10.1 upbm affinity estimate (log intensity, higher = more binding, comparable within an allelic series)
- binding signal (HOXC10 [8]): 10 upbm affinity estimate (log intensity, higher = more binding, comparable within an allelic series)
- binding signal (VAX1 [18]): 6.93 upbm affinity estimate (log intensity, higher = more binding, comparable within an allelic series)
- binding signal (VAX1 [19]): 7.04 upbm affinity estimate (log intensity, higher = more binding, comparable within an allelic series)
- binding signal (HOXA2 [20]): 10.3 upbm affinity estimate (log intensity, higher = more binding, comparable within an allelic series)
- binding signal (HOXA2 [21]): 7.03 upbm affinity estimate (log intensity, higher = more binding, comparable within an allelic series)
- binding signal (VAX1 [22]): 6.97 upbm affinity estimate (log intensity, higher = more binding, comparable within an allelic series)

Sequence: CCCCCAGG
- binding signal (HOXC10 [1]): 10.1 upbm affinity estimate (log intensity, higher = more binding, comparable within an allelic series)
- binding signal (ALX3 [23]): 7.76 upbm affinity estimate (log intensity, higher = more binding, comparable within an allelic series)
- binding signal (NKX2-6 [24]): 9.38 upbm affinity estimate (log intensity, higher = more binding, comparable within an allelic series)
- binding signal (HOXC10 [8]): 10.1 upbm affinity estimate (log intensity, higher = more binding, comparable within an allelic series)
- binding signal (ALX3 [25]): 7.79 upbm affinity estimate (log intensity, higher = more binding, comparable within an allelic series)
- binding signal (ALX3 [26]): 7.67 upbm affinity estimate (log intensity, higher = more binding, comparable within an allelic series)
- binding signal (NKX2-6 [27]): 9.1 upbm affinity estimate (log intensity, higher = more binding, comparable within an allelic series)
- binding signal (ALX3 [28]): 7.72 upbm affinity estimate (log intensity, higher = more binding, comparable within an allelic series)
- binding signal (ALX3 [29]): 7.71 upbm affinity estimate (log intensity, higher = more binding, comparable within an allelic series)
